Compound activity from PubChem.
HT1080NT lethal: kills 2HG-producing HT-1080-NT fibrosarcoma cells; HT-1080-NT fibrosarcoma viability, CellTiter-Glo ATP luminescence, 48 h; Potency, µM (doses to about 46.1 µM), for the others: at the highest dose activity, negative = less viability, hits mostly cytotoxic; hit rate 1.6% among 360,000; AID 686970;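 also: NT is the 2HG producing partner of a matched IDH1 knockdown line; 0% = DMSO-treated cells and -100% = media-only wells without cells; nearly all actives have a fitted effect of over 55% in size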
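HT-1080-NT; 750 cells/well; 5% FBS RPMI; 48 h compound, 37 degrees C; CellTiter-Glo luminescence; curve fitting and curve-class assignment.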
HT1080 IDH1KD tx: HT-1080 IDH1 knockdown cell toxicity (counter line) | HT-1080 IDH1 knockdown viability, ATP luminescence, 48 h | Potency, µM (top dose mostly 46.1 µM), for the others: top-dose activity, negative = toxicity, usual class: cytotoxic | hit rate 2% among 360,000;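 also: 0% = DMSO wells and -100% = cell-free medium wells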
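HT-1080-IDH1KD cells (IDH1 knocked down), 750/well in RPMI with 5% FBS, treated with compound 48 h at 37 degrees C. Viability by CellTiter-Glo luminescence, normalised to DMSO and no-cell wells; concentration-response curves classed.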
MCF10A rerep: DNA re-replication induction in MCF 10a cells | MCF 10A DNA re-replication, Hoechst nuclear intensity, 48 h | Potency, µM (top dose mostly 46.1 µM), for the others: top-dose activity, positive = re-replication, hits mostly activators | AID 624296 | hit rate 2.9% among 350,000; also: % of control where 0% means no effect; nearly all actives have a fitted effect of over 50% in size
KB-3-1 cytotox: kills parental KB-3-1 adenocarcinoma cells; KB-3-1 viability, CellTiter-Glo ATP luminescence, 72 h; Potency, µM (highest dose often 46.1 µM), most hits filed as cytotoxic; hit rate 1.4% among 400,000; AID 1347075; also: % is scaled to controls: 0 for no effect and ±100 for the full control effect; nearly all actives have a fitted effect of over 60% in size
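72 h, 37 °C compound treatment of KB-3-1 parental cells; CellTiter-Glo added, 10 min, luminescence read. Data corrected against DMSO-only plates and normalized before curve fitting.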
SW480 rereplic: DNA re-replication induction in SW480 cells; SW480 DNA re-replication, Hoechst DNA content imaging, 48 h; Potency, µM (doses to about 46.1 µM), without a hit: at the highest dose re-replication activation, usual class: activators; hit rate 1.8% among 340,000; AID 624297; also: % of control where 0% means no effect; nearly all actives have a fitted effect of over 55% in size
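Per well, 250 cells were exposed to pinned compound for 48 hr. Nuclear DNA was visualised with Hoechst (40 min, 37 C) and total object intensity recorded by fluorescence scanning.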
KB-V1 MDR tox: kills drug-selected multidrug resistant KB-V1 cells | KB-V1 MDR cells viability, CellTiter-Glo, 72 h | Potency, µM (top dose mostly 46.1 µM), hits mostly cytotoxic | hit rate 3.4% among 400,000 | AID 1347076; also: % is scaled to controls: 0 for no effect and ±100 for the full control effect; nearly all actives have a fitted effect of over 60% in size
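Following 72 h at 37 degrees C with compound, KB-V1 cell viability was read by CellTiter-Glo luminescence, medium being phenol-red-free DMEM plus 10% FBS; concentration-response parameters came from normalized, curve-fitted qHTS data.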
Starred values were filed as active, the others as inactive; i = inactive; ? = inconclusive; . = no result shown. Rows were chosen to be rich in hits. Some 7.9% of all compounds tested hit in one or more screens of this group. Calls follow the shape of the dose curve; as a rule, active = well fitted curve in the direction sought with a large enough effect; inconclusive = small, poorly fitted or top-dose-only effect, or another doubt; inactive = no such curve, though single readings can be large; an effect the other way counts as inactive or inconclusive. Potency is read from the fitted curve at half-maximal effect.

SMILES	HT1080NT lethal	HT1080 IDH1KD tx	MCF10A rerep	KB-3-1 cytotox	SW480 rereplic	KB-V1 MDR tox
C=Cc1ccc(CN2C(=O)N(c3ccc(C)c(C)c3)S(=O)(=O)c3ccccc32)cc1	.	.	.	i	.	i
Brc1ccc2[nH]c3c(N4CCc5ccccc5C4)ncnc3c2c1	18µM*	23µM*	?	i	?	i
COc1ccccc1-c1nn(CCC(=O)Nc2ccccc2)c2nc(C)cc(C)c12	.	.	.	i	.	i
O=C(Cc1ccc(Cl)cc1Cl)Nc1cccc(S(=O)(=O)Nc2ccccc2F)c1	0%	-26%	?	?	-2%	21µM*
Cc1ccc2[nH]cc(/C=C/c3cc[n+](C)cc3)c2c1	?	?	?	0.92µM*	8.2µM*	i
Cc1nc2ccccc2c(=O)n1/N=C/c1cc(Br)ccc1O	?	?	3%	?	21µM*	?
COc1ccccc1OCCn1cc(/C=C(\C#N)C(=O)NCc2cccs2)c2ccccc21	-1%	-1%	-6%	i	-14%	18µM*
CC(OC(=O)c1ccco1)C(=O)Nc1ccc(C(F)(F)F)cc1 (stereo not given)	1%	11%	-1%	i	-10%	i
COc1cccc(NC(=O)CN2C(=O)NC(Cc3c[nH]c4ccccc34)C2=O)c1 (stereo not given)	12%	1%	8%	i	-6%	i
CCCCCCCCCCCCCCCCCC[N+](C)(C)CCC[Si](OC)(OC)OC	.	.	9%	.	-2%	.
CCOC(=O)Cn1nnnc1C(C(C)C)N(Cc1cccs1)Cc1cc2cc(C)ccc2[nH]c1=O (stereo not given)	-21%	-28%	?	?	-15%	11µM*
CN(Cc1ccccc1)C(=O)c1ccccc1NC(=O)c1ccccc1	5%	3%	0%	i	-3%	23µM*
CCOc1ccc(NC(=O)CN(c2ccc(C)cc2)S(=O)(=O)c2cccs2)cc1	.	.	.	i	.	i
CN(C)c1ccc(C=c2c3cc([N+](=O)[O-])ccc3n3c2cc(-c2ccccc2)[n+]3C)cc1	?	10µM*	?	5.2µM*	7%	i
CCc1ccc(NC(=O)CCn2cnc3ccccc3c2=O)cc1	.	.	.	i	.	i
O=C(N/N=C/C=C\c1ccccc1)c1cnccn1	13%	17%	0%	i	0%	i
Nc1nc2ccc(-c3nc4ccccc4o3)cc2s1	-6%	-18%	?	5.8µM*	1%	1µM*
COc1cccc(CC2(CO)CCCN(Cc3[nH]c4ccc(C)cc4c3C)C2)c1 (stereo not given)	?	?	3.3µM*	?	?	?
Cc1ccc2oc(-c3cccc(N)c3)nc2c1	-9%	-14%	-42%	i	-8%	?
O=C(CSc1nnnn1-c1ccccc1)N1CCc2ccccc2C1	5%	3%	21%	i	-4%	15µM*
CCC(CC)c1nn2c(=O)cc(COc3ccc(NC(=O)c4ccc(C)cc4)cc3)nc2s1	.	.	.	i	.	i
CN(C)CCNC(=O)CCCN1C(=O)c2cccnc2Oc2ccc(Cl)cc21	.	.	.	i	.	i
CCN1C(=O)CC(C(=O)Nc2ccc(F)cc2)SC1=Nc1cccc(OC)c1 (stereo not given)	-7%	-8%	21%	?	3%	18µM*
O=C1OC(/C(=C\Nc2ccc(F)cc2F)[N+](=O)[O-])c2ccccc21 (stereo not given)	?	18µM*	16%	i	10%	i
CCN1C(=O)/C(=C\c2ccncc2)SC1=Nc1ccc(C)c(C)c1	-2%	-16%	?	?	-1%	15µM*
OCC(CO)(CO)N=Cc1c(O)ccc2ccccc12	?	?	8.2µM*	i	0%	?
Cc1ccc(S(=O)(=O)NCC(c2ccc(N(C)C)cc2)N2CCc3ccccc32)cc1 (stereo not given)	.	.	.	i	.	i
NC(=O)c1cc([N+](=O)[O-])ccc1N1CCCCC1	10%	1%	15%	i	-2%	i
